# Screening data as filed in PubChem.
# Shown are actives, neighbours in structure and some others; about 10% of the full set was active somewhere.
# HPGD block: qHTS Assay for Inhibitors of HPGD (15-Hydroxyprostaglandin Dehydrogenase) | 15-hydroxyprostaglandin dehydrogenase [NAD(+)] (Homo sapiens), P15428 | purified HPGD, NADH fluorescence kinetic, PGE2 substrate | Potency, µM, without a hit: at the top dose activity change, negative = inhibition, actives largely listed as inhibitors | hit rate 4.3% among 150,000 | AID 894, 2007; also: potency is read from the fitted curve at half-maximal effect
#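 20 nM HPGD preincubated 15 min at room temperature with compound in 50 mM Tris-HCl pH 8, 0.01% Tween 20. Started with 1 mM NAD+ and 30 uM prostaglandin E2; NADH fluorescence (360/450 nm) read 5 times over 30-s intervals, last minus first.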
# LMNA splice mod: qHTS Assay for Modulators of Lamin A Splicing. Potency, µM (doses to about 46.1 µM), for inactives: at the highest dose ratio change, negative = inhibition, actives largely listed as inhibitors. AID 1487, 2009. HeLa LMNA splicing GFP/RFP minigene ratio, 48 h. hit rate 0.01% among 200,000; active = well fitted inhibition curve with a large enough effect in the signal ratio, with a control signal flat, not every such curve was filed as active; inconclusive = small, poorly fitted or top-dose-only effect, or effect the other way, or a change in a side signal; the % refers to the signal ratio; also: potency is read from the fitted curve at half-maximal effect
#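 S3 HeLa cells stably expressing lamin A-EGFP splicing minigene plus DsRed2, 600 cells/well, 48 h compound exposure at 37C. Laser-scanning cytometry; analysed as GFP (500-530 nm)/RFP (575-640 nm) total intensity ratio; 0.5% DMSO vehicle.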
# PNC assembly inh: High Content Assay for Compounds that inhibit the Assembly of the Perinucleolar Compartment. activity change (PNC), negative = inhibition, % at 10 µM. hit rate 3.1% among 140,000. PC3M PTB-GFP, PNC prevalence imaging, 16 h; hits give low values;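 active = readout at or below -70, meaning at least 70% loss of cells showing the perinucleolar compartment, a nuclear body marking cancer cells; inconclusive = readout between -30 and a set limit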;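 also: plate controls were DMSO wells for no effect and camptothecin positive control wells for full effect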
#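 PC3M cells stably expressing PTB-GFP, 750–1000 cells/well, treated 16 h at 37 °C with compound (23 nl of library stock), in duplicate. After paraformaldehyde fixation and Hoechst stain, imaged at 20x; PNC prevalence scored by image analysis.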
# ALDH1A1 block: qHTS Assay for Inhibitors of Aldehyde Dehydrogenase 1 (ALDH1A1) | Aldehyde dehydrogenase 1A1 (Homo sapiens), P00352 | Purified ALDH1A1, NADH fluorescence, propionaldehyde substrate | Potency, µM (doses to about 75.3 µM), inactives show top-dose activity, negative = inhibition, usual class: inhibitors | hit rate 7.3% among 220,000 | AID 1030, 2008;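 also: potency is read from the fitted curve at half-maximal effect; plate controls were no enzyme wells and a reference inhibitor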
# ALOX12 inhib: qHTS Assay for Inhibitors of 12-hLO (12-human lipoxygenase) | Polyunsaturated fatty acid lipoxygenase ALOX12 (Homo sapiens), P18054 | purified 12-hLO, xylenol orange hydroperoxide absorbance | Potency, µM (doses to about 57.1 µM), for inactives: at the highest dose activity change, negative = inhibition, hits mostly inhibitors | hit rate 0.12% among 150,000 | AID 1452, 2008; active = well fitted inhibition curve with a large enough effect; inconclusive = small, poorly fitted or top-dose-only effect; also: potency is read from the fitted curve at half-maximal effect; nearly all actives have a fitted effect of over 55% in size
# Target sequence (P18054 whole entry, looked up): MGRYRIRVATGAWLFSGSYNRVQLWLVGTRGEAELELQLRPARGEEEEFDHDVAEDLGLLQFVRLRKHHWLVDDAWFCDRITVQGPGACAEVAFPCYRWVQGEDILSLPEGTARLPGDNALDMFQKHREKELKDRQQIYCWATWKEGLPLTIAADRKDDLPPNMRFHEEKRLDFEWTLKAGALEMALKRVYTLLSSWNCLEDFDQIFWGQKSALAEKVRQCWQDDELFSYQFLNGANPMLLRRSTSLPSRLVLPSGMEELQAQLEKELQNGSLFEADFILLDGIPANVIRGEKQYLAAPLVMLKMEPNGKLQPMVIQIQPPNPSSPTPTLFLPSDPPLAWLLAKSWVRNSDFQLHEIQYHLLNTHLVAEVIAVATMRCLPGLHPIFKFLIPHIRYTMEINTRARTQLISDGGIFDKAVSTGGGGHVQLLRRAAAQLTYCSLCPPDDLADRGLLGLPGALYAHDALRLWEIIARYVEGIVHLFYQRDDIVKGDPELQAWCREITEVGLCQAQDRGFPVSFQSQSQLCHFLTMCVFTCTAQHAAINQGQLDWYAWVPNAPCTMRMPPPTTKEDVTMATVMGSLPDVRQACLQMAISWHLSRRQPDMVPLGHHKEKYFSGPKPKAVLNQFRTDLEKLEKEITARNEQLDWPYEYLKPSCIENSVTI
#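 Purified human 12hLO (150 nM), preincubated 15 min with compound, then 40 uM arachidonic acid for 30 min, room temperature, Hepes pH 7.0 with 0.01% Triton X-100. Hydroperoxide detected by ferrous iron/xylenol orange; 573/405 nm absorbance ratio gives reaction progress.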
# * = called active by the depositor; ? = inconclusive; . = no result given; [ ] = another dose, or the depositor's remark. Unless noted, calls follow the shape of the dose curve; as a rule, active = well fitted inhibition curve with a large enough effect (not every such curve was filed as active); inconclusive = small, poorly fitted or top-dose-only effect, or another doubt; inactive = no such curve, though single readings can be large or run the other way. Unless noted, % is scaled to controls: 0 for no effect and ±100 for the full control effect.
SMILES,HPGD block,LMNA splice mod,PNC assembly inh,ALDH1A1 block,ALOX12 inhib
CC(=O)Cn1cnc2sc(-c3ccccc3)cc2c1=O,-14%,-3%,11,-9%,-4%
O=C(O)c1ccccc1-c1nc2ccccc2n1-c1ccccc1,3%,-7%,-109*,0%,-2%
CC1=C(C)NC(=S)SC1,?,2%,46,22µM*,-6%
O=C(NC(=S)NCc1ccco1)c1ccccc1,.,15%[46 µM],.,-9%,.
CCOC(=O)c1noc2ncn(Cc3ccc([N+](=O)[O-])cc3)c(=O)c12,.,-3%[46 µM],.,.,.
CCOC(=O)c1ccc(Nc2nc(C)cc(C)c2C#N)cc1,?,-4%,-27,?,2%
COc1ccc(OC)c(N(CC(=O)Nc2ccc3c(c2)OCO3)S(=O)(=O)c2ccccc2)c1,32µM*,-13%,8,-6%,-3%
COc1ccc(C)cc1NC(=O)CN(C)S(=O)(=O)c1cc(C)ccc1OC,0%,-8%,9,11%,-3%
CCCCN1C(C)=CC(=C2C(=O)c3ccccc3C2=O)C=C1C,.,.,.,14µM*,.
CCOC(=O)c1c(NC(=O)c2cc(-c3ccc(O)cc3)on2)sc(C(C)=O)c1C,18µM*,4%,24,22µM*,-2%
CC(=O)Nc1ccc(S(=O)(=O)NC2=C(N3CCN(Cc4ccccc4)CC3)C(=O)c3ccccc3C2=O)cc1,-4%,?,?,16µM*,0%
C/C(=N\NS(=O)(=O)c1ccc([N+](=O)[O-])cc1)c1cccs1,.,.,.,1%,.
Cc1ccc2[nH]c(=O)c(CN(Cc3ccc4c(c3)OCO4)Cc3nnnn3Cc3ccco3)cc2c1,-6%,-5%,-9,25µM*,-16%
CCN(CC)c1ccc(C(=O)N2CCc3c([nH]c4ccccc34)C2c2ccc(F)cc2)cc1 (stereo unspecified),.,-17%[46 µM],.,.,.
O=c1c2ccccc2nc(SCc2ccccc2)n1Cc1ccco1,-25%,?,5,20µM*,-11%
COc1cc2cc(CNc3ccccc3)c(=O)n(CC(=O)Nc3ccccc3)c2cc1OC,.,-19%[46 µM],.,.,.
Cc1ccc(CSCC(=O)Nc2ccc3c(c2)OCO3)cc1,-26%,19%,-3,7.9µM*,-8%
CCS(=O)(=O)c1ccc(O)c(NC(=O)Nc2ccccc2)c1,-14%,2%,-9,9%,-2%
Cc1oc2c(c1C(=O)N1CCC(C)CC1)C(=O)c1ccccc1C2=O,-2%,?,-12,?,0%
CC(C)CN1CCc2nc(Nc3ccc(F)cc3F)ncc2C1,.,-10%[46 µM],.,.,.
CN(C(=O)COc1cc(=O)n(C)c2ccccc12)c1ccc(Br)cc1,-10%,-23%,-22,22µM*,-8%
Cc1ccsc1/C=N/NC(=O)CN1CCN(S(=O)(=O)c2ccc(Br)cc2)CC1,0%,?,-28,17%,-11%
COc1ccc(CC/C(C)=N\NC(N)=O)cc1,9%,-2%,-105*,0%,3%
O=C(Cc1ccc(NC(=O)N2CCCCc3ccccc32)cc1)Nc1ccccc1Br,.,-20%[46 µM],.,.,.
O=C(c1ccco1)N(Cc1ccco1)c1ccc(O)cc1,-1%,-4%,-96*,4%,-4%
SMILES,HPGD block,LMNA splice mod,PNC assembly inh,ALDH1A1 block,ALOX12 inhib
COc1cccc(C(=O)NC(=S)Nc2nnn(C)n2)c1,?,1%,-7,22µM*,-8%
COc1cc(C(=S)N2CCCCC2)ccc1OCC(=O)Nc1ccccc1Cl,.,?,.,-3%,.
CCOC(=O)c1ccc(N2C(=O)CC(N3CCN(Cc4ccccc4)CC3)C2=O)cc1 (stereo unspecified),-4%,0%,5,28µM*,5%
COc1ccccc1N(C)S(=O)(=O)c1ccc(C(=O)NC2=NCCS2)cc1,2%,-6%,-5,-4%,1%
Cn1nccc1/C=C(/C#N)S(=O)(=O)c1ccccc1,-1%,-2%,?,-2%,2%
CCCOC(=S)NC(=O)c1sc2ccccc2c1Cl,20µM*,-5%[0.0737 µM],?,5.6µM*,-3%
Cc1ccc(NC(=O)c2[nH]cnc2C(=O)NN)cc1,.,?,.,-8%,.
O=C(c1ccc2c(c1)OCCO2)N1CCCC(CNS(=O)(=O)c2cccs2)C1 (stereo unspecified),.,.,.,2.2µM*,.
CN1CCN(c2ccc(S(=O)(=O)N3CCCCC3)cc2NC(=O)c2ccc3ccccc3c2)CC1,?,-15%,29,-9%,-3%
N#CC(C#N)=Cc1cc2ccccc2nc1N1CCOCC1,0%,-17%,3,11µM*,-1%
CN1C(=O)CC[C@@H]1c1cccnc1,-6%,?,.,-5%[20.9 µM],4%[25.6 µM]
C/C(CCC(=O)OC[C@@H]1O[C@H](C#Cc2ccccc2)C=C[C@@H]1Oc1ccc(C)cc1)=N/O[C@@H](C)CN1CCCCc2nc(C)c(C)cc21,.,.,.,8%[13.5 µM],.
CCCCN=c1scc(-c2ccc3c(c2)NC(=O)CO3)n1N=C1CCCC1,?,?,25,3.2µM*,-8%
CCC(=O)Nc1cc(C)c(NC(=O)c2ccco2)cn1,-7%,?,1,?,3%
COCCn1c(=O)cnc2cnc(OC)nc21,.,2%,.,0%,.
COc1ccc([C@@H](C)c2cc3c(cc2O)OCO3)cc1,-9%,.,.,3%[13.5 µM],-13%[11.4 µM]
Cc1nnc(Sc2cc(C(=O)NCCCN(C)Cc3ccccc3)c3ccccc3n2)s1,-25%,?,0,7%,-4%
Cc1ccc(OCCN2C(=O)c3ccccc3C2=O)c(C)c1,22µM*,-7%,22,5%,-3%
COc1cccc(N2CC(NC(=O)C3CC3)CC2=O)c1 (stereo unspecified),.,6%[46 µM],.,.,.
CCc1cc(C(C)=O)c(O)cc1OCCCCCC(C)(C)c1nn[nH]n1,20µM*,.,.,?,-4%
CCOc1ccccc1CNC(=O)CCn1c(=O)c2cccn2c2ccc(F)cc21,.,-1%[46 µM],.,.,.
